Experiment [1] can be described thus: resazurin metabolic signal in HepG2 cells – cell-based, resazurin fluorescence, 24 h, PK04 Diversity Set, profiling panel (AID 1172). The following applies: HepG2 viability, higher = more signal.
A short description of experiment [2]: budding yeast growth changes without added modifier – OD600, strain BY4716, 24 h, basal condition, primary screen (AID 1173). The following applies: S. cerevisiae BY4716 growth, OD600, 24 h; higher = more signal, called active from +8 up or from −8 down.
Experiment [3] in a line: viability profiling in MM1S myeloma cells – cell-based, resazurin fluorescence, basal, 24 h, PK04 Diversity Set, profiling panel (AID 1174). The following applies: higher = more signal, called active from +8 up or from −8 down.
The target of experiment [4] is Dihydroorotate dehydrogenase (quinone), mitochondrial (Plasmodium falciparum (isolate 3D7)) (UniProt Q08210). In words: inhibition of P. falciparum DHODH – biochemical, C-terminal His tag, absorbance 600 nm, primary screen (AID 1175).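 Note: recombinant parasite enzyme with a five histidine tag at its C terminus.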 The following applies: PfDHODH enzyme, DCIP absorbance 600 nm; higher = more signal, called active from +8 up or from −8 down.
A short description of experiment [5]: inhibition of PAO1 biofilm formation – strain PAO1, LB-PBS medium, absorbance 600 nm, primary screen (AID 1176). Conditions: P. aeruginosa PAO1 growth/biofilm, A600, 12 h; higher = more signal.
Experiment [6] is described as follows: growth modulation of vineyard yeast isolate – strain RM11-1a, OD600, basal, 24 h, primary screen (AID 1177).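 Note: cultures grown under basal conditions with no added stressor.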 Conditions: S. cerevisiae RM11-1a growth, OD600, 24 h; higher = more signal, called active from +8 up or from −8 down.
A short description of experiment [7]: growth of efflux-deficient E. coli DRC39 – strain DRC39, OD650, 24 h, E. coli filamentation inducers, primary screen (AID 1178).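 Note: growth measured as culture turbidity by optical density at 650 nm.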 Conditions: E. coli DRC39 acrAB, higher = more signal, called active from +8 up or from −8 down.
A short description of experiment [8]: growth of efflux-deficient E. coli DRC39 – strain DRC39, OD650, 48 h, E. coli filamentation inducers, primary screen (AID 1179).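 Note: screen aims at cell division blockers that make cells filament.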 The following applies: E. coli DRC39 delta-acrAB growth, higher = more signal, called active from +8 up or from −8 down.
Experiment [9] in a line: viability profiling in RPMI8226 myeloma cells – cell-based, resazurin fluorescence, basal, 24 h, PK04 Diversity Set, profiling panel (AID 1180).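 Note: RPMI8826 multiple myeloma cell line at 5000 cells per well.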 The following applies: higher = more signal.
For experiment [10], the target named is E3 ubiquitin-protein ligase XIAP (Homo sapiens) (UniProt P98170). Description: small molecules binding XIAP protein – biophysical, small-molecule microarray, fluorescence 635 nm, primary screen (AID 1181).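 Note: score merges 667 nm emission and signal to noise over triplicate slides.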 The following applies: higher = more signal.
Experiment [11] has as its system XIP peptide (Xip251-270) binding. In words: XIP fragment 251-270 binding compounds – biochemical, small-molecule microarray, fluorescence 635/667 nm, 0.1 µg/mL protein, primary screen (AID 1182). Conditions: fluorescent protein binding, 635 nm, higher = more signal, called active from +8 up or from −8 down.
Another experiment has as its system XIP peptide (Xip251-270). In words: compounds binding XIP fragment 251-270 – biochemical, small-molecule microarray, fluorescence 635/667 nm, 0.5 µg/mL protein, primary screen (AID 1183). Conditions: fluorescence 635 nm, higher = more signal.
Experiment [12] in a line: blood-stage malaria parasite viability loss – strain 3D7, DAPI fluorescence, 100 nL, primary screen (AID 1184).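 Note: parasites grown inside human red blood cells in medium with human serum.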 The following applies: P. falciparum 3D7 growth, 3 d, higher = more signal.
The target in experiment [13] is Homeobox protein Hox-A13 (Mus musculus) (UniProt Q62424). In words: disruptors of Hoxa13 oligonucleotide interaction – biochemical, fluorescence polarization, labeled oligonucleotide, primary screen (AID 1185). Conditions: Hoxa13:DNA binding, 15 min, higher = more signal, called active from +8 up or from −8 down.
Experiment [14] can be described thus: blockers of DNA damage checkpoint Chk1 activation – imaging, HeLa, hydroxyurea, phospho-Chk1 antibody, percent positive cells, primary screen (AID 1186). The following applies: hydroxyurea-induced phospho-Chk1 immunofluorescence imaging, higher = more signal.
Experiment [15] can be described thus: blockers of DNA damage checkpoint Chk1 activation – imaging, HeLa, hydroxyurea, phospho-Chk1 nuclear intensity, primary screen (AID 1187). Conditions: hydroxyurea-induced phospho-Chk1 immunofluorescence imaging, higher = more signal.

Calls of active or inactive are those of the source. Unless noted, the rule behind the calls is not given here.

The source of these data is PubChem BioAssay.

Homeobox protein Hox-A13 (Mus musculus), sequence (Q62424 whole entry, looked up): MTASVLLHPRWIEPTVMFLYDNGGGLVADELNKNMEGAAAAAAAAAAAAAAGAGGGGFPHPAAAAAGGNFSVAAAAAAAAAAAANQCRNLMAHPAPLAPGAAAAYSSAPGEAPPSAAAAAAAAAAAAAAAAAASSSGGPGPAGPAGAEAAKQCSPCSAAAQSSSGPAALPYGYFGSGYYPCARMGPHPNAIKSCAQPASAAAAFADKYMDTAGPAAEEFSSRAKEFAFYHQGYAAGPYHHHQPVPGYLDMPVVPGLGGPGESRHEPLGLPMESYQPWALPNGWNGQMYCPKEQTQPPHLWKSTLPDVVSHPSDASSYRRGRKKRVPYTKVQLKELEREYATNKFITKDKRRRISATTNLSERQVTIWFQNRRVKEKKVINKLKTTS
E3 ubiquitin-protein ligase XIAP (Homo sapiens), sequence (P98170 whole entry, looked up, the tested form may be a part): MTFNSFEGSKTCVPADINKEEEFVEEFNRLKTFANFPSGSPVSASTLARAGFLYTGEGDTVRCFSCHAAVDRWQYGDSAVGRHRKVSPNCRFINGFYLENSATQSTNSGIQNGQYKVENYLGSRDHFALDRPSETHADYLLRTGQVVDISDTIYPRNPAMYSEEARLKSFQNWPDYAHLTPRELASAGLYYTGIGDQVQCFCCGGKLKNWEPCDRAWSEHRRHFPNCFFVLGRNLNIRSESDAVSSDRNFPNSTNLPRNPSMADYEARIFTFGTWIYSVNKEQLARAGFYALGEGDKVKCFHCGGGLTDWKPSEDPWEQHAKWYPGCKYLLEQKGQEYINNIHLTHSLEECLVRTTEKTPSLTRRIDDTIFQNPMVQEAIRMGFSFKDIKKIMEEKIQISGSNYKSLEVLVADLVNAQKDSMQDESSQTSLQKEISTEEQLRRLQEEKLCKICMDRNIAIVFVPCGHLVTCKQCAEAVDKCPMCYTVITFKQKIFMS
Dihydroorotate dehydrogenase (quinone), mitochondrial (Plasmodium falciparum (isolate 3D7)), sequence (Q08210 whole entry, looked up): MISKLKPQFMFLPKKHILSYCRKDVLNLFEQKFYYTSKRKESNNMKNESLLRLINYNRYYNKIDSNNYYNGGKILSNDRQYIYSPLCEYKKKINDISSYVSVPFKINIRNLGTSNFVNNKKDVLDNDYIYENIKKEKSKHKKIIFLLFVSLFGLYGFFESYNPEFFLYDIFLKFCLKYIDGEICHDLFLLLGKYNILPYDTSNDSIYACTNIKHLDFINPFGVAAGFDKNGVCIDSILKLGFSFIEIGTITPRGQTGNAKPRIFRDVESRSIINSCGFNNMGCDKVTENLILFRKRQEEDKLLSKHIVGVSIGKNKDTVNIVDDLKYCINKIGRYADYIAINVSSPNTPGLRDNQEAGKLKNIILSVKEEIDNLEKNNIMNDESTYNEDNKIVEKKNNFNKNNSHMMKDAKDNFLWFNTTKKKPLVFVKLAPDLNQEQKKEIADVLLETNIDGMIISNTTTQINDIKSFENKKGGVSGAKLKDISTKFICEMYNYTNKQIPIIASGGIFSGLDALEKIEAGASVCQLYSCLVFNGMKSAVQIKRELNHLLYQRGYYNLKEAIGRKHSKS

For `CCOC(=O)C[C@H]1[C@H](OC(=O)c2ccc(C(=O)c3ccccc3)cc2)[C@@H](NC(=O)Cc2ccc(OC)cc2)c2cc(OCCCO)ccc2N1C(=O)c1ccc2ccccc2n1`, the z-score in experiment [1] is -0.0666; in experiment [2], -0.337 (inactive); in experiment [3], -0.0911 (inactive); in experiment [5], 0.207 (inactive); in experiment [6], 0.11 (inactive); in [7], -0.572 (inactive). For the same compound, the z-score in experiment [8] was -0.335 (inactive); in [9], 0.273; in experiment [12] it was -0.129; in experiment [13] it was -1.9 (inactive); in [14], 0.112 (inactive); in experiment [15], -0.189 (inactive). Besides, the composite z-score in [4] was 0.764 (inactive); in [10], 0.0801; in [11], 0.845 (inactive); with XIP peptide (Xip251-270) it was 0.172.

Take `C[N+](C)(C)CCCC[C@@H]1NC(=O)[C@@H]2C[C@H](C(=O)NCCCCCCNC(=O)CS)[C@H](c3ccc(O)cc3)N2C1=O`: the z-score in [1] is -0.206; in [2], 1.4 (inactive); in experiment [3], -0.387 (inactive); in experiment [5], -0.282 (inactive); in [6], 0.144 (inactive); in experiment [7] it was -0.253 (inactive). For the same compound, the z-score in [8] was -0.135 (inactive); in experiment [9] it was -0.437; in [12], 0.504; in experiment [13] it was -1.32 (inactive); in experiment [14], 0.146 (inactive); in experiment [15], 0.32 (inactive). Moreover, the composite z-score is -0.206 (inactive) in [4], -0.0911 in experiment [10], 0.307 (inactive) in experiment [11] and 0.496 in the experiment on XIP peptide (Xip251-270).

As for `CCOC(=O)C1=CCC(c2ccc(F)cc2)N(S(=O)(=O)c2ccc(C)cc2)C1` (centres undefined), the z-score in experiment [1] was -0.175; in experiment [2] it was 1.47 (inactive); in experiment [3], -0.866 (inactive); in experiment [5], 0.766 (inactive); in experiment [6], 0.241 (inactive); in experiment [7], -0.614 (inactive). Also, the z-score is -0.124 (inactive) in experiment [8]; -1.76 in experiment [9]; 0.217 in experiment [12]; -2.03 (inactive) in experiment [13]; 0.447 (inactive) in experiment [14]; -0.996 (inactive) in experiment [15]. Also, the composite z-score was -0.217 (inactive) in experiment [4], 0.206 in experiment [10], 0.428 (inactive) in experiment [11] and 0.298 in the experiment with XIP peptide (Xip251-270).

Take `CC(C)OC(=O)C=C1C[C@@H](c2cccc(Cl)c2)O[C@@H](c2cccc(Cl)c2)O1`: the z-score in experiment [1] is -0.307; in experiment [2], -2.84 (inactive); in experiment [3] it was 0.147 (inactive); in experiment [5], 0.959 (inactive); in experiment [6], -0.587 (inactive); in experiment [7] it was -0.581 (inactive). For the same compound, the z-score in experiment [8] is 0.323 (inactive); in experiment [9], -1.03; in experiment [12], -0.642; in [13], -2.09 (inactive); in experiment [14], 0.193 (inactive); in experiment [15], -0.0046 (inactive). For the same compound, the composite z-score was -0.516 (inactive) in experiment [4], 0.0307 in experiment [10], 0.262 (inactive) in experiment [11] and -0.226 in the experiment on XIP peptide (Xip251-270).

`[N-]=[N+]=Nc1ccccc1C[C@]1(C(=O)NCc2ccccc2)N=C(c2ccc(OCCCO)cc2)O[C@H]1c1ccccc1N=[N+]=[N-]`: the z-score was -1.17 in experiment [1]; 0.371 (inactive) in [2]; -3.49 (inactive) in experiment [3]; 1.13 (inactive) in experiment [5]; 0.879 (inactive) in experiment [6]; -0.377 (inactive) in [7]. The z-score is -0.0802 (inactive) in experiment [8]; -2.83 in [9]; -2.32 in experiment [12]; 0.69 (inactive) in [13]; -0.231 (inactive) in [14]; -0.741 (inactive) in experiment [15]. Besides, the composite z-score in experiment [4] is 0.535 (inactive); in experiment [10], 0.0097; in experiment [11] it was -0.12 (inactive); in the experiment on XIP peptide (Xip251-270), 0.681.

Turning to `CC(=CC1CCCCC1)[C@@H](NC(=O)c1cccnc1)c1ccc(-c2ccccc2)cc1`, the z-score in experiment [1] was 0.41; in experiment [2] it was 2.33 (inactive); in [3], 0.382 (inactive); in experiment [5], 1.93 (inactive); in experiment [6], 2.69 (inactive); in [7] it was -0.906 (inactive). The z-score in experiment [8] was -0.871 (inactive); in [9], -1.22; in [12], -0.412; in experiment [13], -0.427 (inactive); in experiment [14], 1.6 (inactive); in experiment [15], -0.72 (inactive). In addition, the composite z-score is -0.22 (inactive) in experiment [4], -0.0095 in experiment [10], -0.486 (inactive) in experiment [11] and -0.434 with XIP peptide (Xip251-270).

On to `O=C1[C@H]2C=C(I)[C@H](C[C@@H]2OCCCCO)[C@@]12CO2`, for which the z-score in experiment [1] is 0.187; in experiment [2], -1.19 (inactive); in [3] it was -0.536 (inactive); in experiment [5], 0.13 (inactive); in experiment [6] it was -0.192 (inactive); in experiment [7] it was -0.682 (inactive). The z-score is -0.405 (inactive) in experiment [8]; -0.304 in experiment [9]; 1.1 in [12]; -1.94 (inactive) in experiment [13]; 0.239 (inactive) in experiment [14]; -0.203 (inactive) in [15]. The composite z-score is -0.543 (inactive) in [4], -0.0448 in experiment [10], -0.294 (inactive) in experiment [11] and -0.425 in the experiment on XIP peptide (Xip251-270).

Regarding `CC(C)[Si](C#CCCCC#N)(Oc1ccccc1Br)C(C)C`, the z-score is -0.192 in [1]; -3.82 (inactive) in experiment [2]; 0.456 (inactive) in experiment [3]; 0.313 (inactive) in [5]; -0.218 (inactive) in experiment [6]; -0.9 (inactive) in experiment [7]. Also, the z-score was -0.832 (inactive) in experiment [8]; -0.193 in experiment [9]; 0.306 in experiment [12]; -1.08 (inactive) in [13]; 0.365 (inactive) in experiment [14]; 0.0882 (inactive) in [15]. For the same compound, the composite z-score in experiment [4] is 0.0781 (inactive); in experiment [10] it was -0.0525; in experiment [11] it was 0.983 (inactive); in the experiment with XIP peptide (Xip251-270), -0.0206.

Regarding `C[N+](C)(C)CCCC[C@@H]1NC(=O)[C@@H]2C[C@H](C(=O)NCCCCCN)[C@H](c3ccc(O)cc3)N2C1=O`, the z-score in experiment [1] was 0.236; in [2] it was -0.812 (inactive); in experiment [3] it was 0.883 (inactive); in experiment [5], 1.11 (inactive); in [6], -3.02 (inactive); in experiment [7], 1.08 (inactive). Also, the z-score in [8] is 1.48 (inactive); in experiment [9], 0.555; in experiment [12], 0.117; in [13], -0.32 (inactive); in experiment [14] it was -0.661 (inactive); in experiment [15] it was -0.154 (inactive). For the same compound, the composite z-score in experiment [4] was -2.28 (inactive); in [10] it was 0.346; in experiment [11] it was 0.941 (inactive); in the experiment with XIP peptide (Xip251-270), 0.831.
